High-throughput results from PubChem.
PostGolgi yeast: growth inhibition of a yeast mutant, post-Golgi transport screen | post-Golgi transport phenotypic cell assay | inhibition, % at 10 µM | 0.9% of 98,000 active;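 note: yeast cells grown in 1536-well plates; yeast grown about 18 h at 30C before absorbance read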
CYP2C9 act: increases human cytochrome P450 2C9 activity; P11712; recombinant CYP2C9, luciferin-H conversion, luminescence; hits give high values; factor 1 = untreated enzyme, 0 = blocked; activation factor at 5 µM; 1.4% of 96,000 active;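 active = activation factor of 2 or more for CYP2C9 at a 5 µM dose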
CYP2C9 inhib: inhibitors of human CYP2C9; P11712; CYP2C9 Supersomes, luciferin-H conversion, luminescence; inhibition, % at 5 µM; 20% of 96,000 active; AID 777;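 active = blocking of liver enzyme CYP2C9 beyond about 50% at 5 µM, limit read from the data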
CYP2C19 act: increases human CYP2C19 enzyme activity; recombinant CYP2C19, luciferin-H EGE luminescence; hits give high values; 0 = fully inhibited enzyme, 1 = untreated enzyme; activation factor at 5 µM; 96,000 tested, under 10 active; AID 1025;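 active = activation factor of at least 2 at 5 µM in the primary screen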
Target sequence (P33261 whole entry, looked up): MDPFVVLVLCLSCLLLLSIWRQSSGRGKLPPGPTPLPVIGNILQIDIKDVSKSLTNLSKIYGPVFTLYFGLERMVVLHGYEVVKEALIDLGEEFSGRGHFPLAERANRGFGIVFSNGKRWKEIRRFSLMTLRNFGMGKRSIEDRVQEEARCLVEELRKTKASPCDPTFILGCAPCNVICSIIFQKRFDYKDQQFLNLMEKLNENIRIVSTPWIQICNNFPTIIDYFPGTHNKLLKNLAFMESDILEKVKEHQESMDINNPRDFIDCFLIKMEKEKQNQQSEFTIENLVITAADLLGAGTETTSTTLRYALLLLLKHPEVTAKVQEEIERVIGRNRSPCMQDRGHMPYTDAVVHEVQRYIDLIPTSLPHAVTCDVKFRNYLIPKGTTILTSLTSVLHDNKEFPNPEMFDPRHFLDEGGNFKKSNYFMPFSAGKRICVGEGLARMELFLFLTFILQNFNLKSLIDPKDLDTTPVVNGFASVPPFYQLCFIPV
PostGolgi ctrl: growth of the yeast control strain, post-Golgi counter-screen. 5% of 98,000 active. inhibition, % at 10 µM. efflux-deficient yeast background strain, growth absorbance A615, 16 h
CYP2C19 inhib: inhibitors of human CYP2C19 | P33261 | 21% of 96,000 active | AID 778 | CYP2C19 Supersomes, luciferin-H EGE luminescence, 30 min | inhibition, % at 5 µM;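 active = CYP2C19 inhibition above a set limit at 5 µM in the primary screen, cut at about 50% in these data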
Large screens that a line does not name were inactive. Rows were chosen to be rich in hits. Some 32% of all compounds tested hit in one or more screens of this group. Cut-off read from the data, not from the text of the source, unless noted: active = inhibition above about 30%; inactive = the rest.

Cc1nnc(SCC(=O)Nc2sccc2C(N)=O)n1Cc1ccccc1	CYP2C9 act 2.3, PostGolgi ctrl 32, CYP2C19 inhib 76
COc1ccc(C(=O)/C=C/Nc2cc(C)on2)c(OC)c1	none
COc1ccc(-n2c(NC(=O)c3ccc(Br)o3)c(C#N)c3nc4ccccc4nc32)cc1	CYP2C9 inhib 78.9
COc1ccc(COC(=O)c2nc3nc(C)cc(C)n3n2)cc1F	none
C/C(=N/NC(=O)Cc1cccc2ccccc12)c1cccs1	CYP2C19 inhib 76.2
COCCN1C=C(C(=O)OC)C(c2cc3c(cc2Br)OCO3)C(C(=O)OC)=C1	none
Cc1cc(C(=O)N2CCCCCC2)cs1	CYP2C19 inhib 58
COCCn1c(CN2CCN(c3cccc(Cl)c3)CC2)nc2c1c(=O)n(C)c(=O)n2C	CYP2C9 inhib 77
O=C(CSc1nnnn1Cc1ccccc1)c1ccccc1	CYP2C19 inhib 74
Cn1cnnc1SC1CCCCC1NS(=O)(=O)c1ccccc1 (stereo unspecified)	none
CC1(C(=O)O)CCC(C(=O)NC2CCCCC2)C1(C)C (stereo unspecified)	none
CCC1Oc2ccccc2N(CC(=O)Nc2ccc(OC)cc2OC)C1=O (stereo unspecified)	none
O=c1c2c3nc4ccccc4nc3n(/N=C/c3cccs3)c2ncn1-c1ccccc1	none (no result: PostGolgi yeast, PostGolgi ctrl)
N#Cc1c(NCCCO)nc(-c2ccccc2)c2c1CCCC2	CYP2C9 inhib 97, PostGolgi ctrl 47, CYP2C19 inhib 93
S=C1N(c2ccccc2)C(c2ccc(Cl)cc2)N2CCCN12 (stereo unspecified)	CYP2C19 inhib 63
CCOC(=O)C1CCN(C(=O)c2ccco2)CC1	CYP2C19 inhib 63
Cc1ccccc1/C(N)=N/OC(=O)/C=C/c1ccccc1	none
CC(C)C(C(=O)N1CCOCC1)N1C(=O)c2ccccc2C1=O (stereo unspecified)	none
CCOc1ccccc1NC(=O)CSCC(=O)Nc1ccccc1	CYP2C9 act 2.6, CYP2C19 inhib 92.7
O=C(CSc1ccsc1[N+](=O)[O-])NCCc1ccc(Cl)cc1	none
O=C(Nc1ccn(Cc2c(F)c(F)cc(F)c2F)n1)c1cccc(Cn2cc([N+](=O)[O-])cn2)c1	CYP2C9 inhib 82, CYP2C19 inhib 73
CCOC(=O)N1CC=C2C(C#N)=C(N)C(C#N)(C#N)[C@H](c3ccc(OC(C)C)c(OCC)c3)[C@H]2C1	CYP2C9 inhib 74.5
COC(=O)c1nn2c(C(F)(F)F)cc(-c3ccc(Br)o3)nc2c1Br	none (no result: PostGolgi yeast, PostGolgi ctrl)
CCN(CCNC(=O)c1cc(C)nn1-c1ccccc1)c1ccccc1	CYP2C19 inhib 79.4
Cc1ccc(S(=O)(=O)N2CCCC2C(=O)OCc2ccco2)cc1 (stereo unspecified)	none
O=C(c1cc2ccccc2oc1=O)N1CCSC1c1ccco1 (stereo unspecified)	CYP2C9 act 2.5, CYP2C19 inhib 55.6
COc1cccc(CNC(=O)C2CCCN(S(C)(=O)=O)C2)c1 (stereo unspecified)	CYP2C9 inhib 75
N#Cc1c(-c2cccs2)nc(SCC(=O)c2cccs2)[nH]c1=O	CYP2C9 inhib 98
O=C(CSc1nnc(CNC(=O)c2cccs2)o1)NC1CCCC1	none (no result: CYP2C9 act, CYP2C9 inhib, CYP2C19 act, CYP2C19 inhib)
COCCN(C(=O)Nc1ccccc1)c1ccccc1	none
O=C(c1cccnc1Nc1ccc2c(c1)CCC2)N1CCOCC1	CYP2C19 inhib 70
COc1ccccc1C(=O)NCCn1cc(SCC(=O)Nc2nnc(C)s2)c2ccccc21	CYP2C9 inhib 76
CS(=O)(=O)N1Cc2ccccc2CC1C(=O)OCC(=O)Nc1ccc2ccccc2c1 (stereo unspecified)	none
COCC(=O)NC1CCN(CC(=O)Nc2ccc(OC)cc2[N+](=O)[O-])CC1	none
CCCCn1c(-c2ccsc2)nc2c1c(=O)[nH]c(=O)n2CCC	none
O=C(Nc1ccccc1N1CCOCC1)c1ccc(Br)o1	none
Cc1ccc(C2CC(c3ccccc3)=NN2C(=S)Nc2ccccc2)o1 (stereo unspecified)	CYP2C9 inhib 56
COc1cc(CN2C(=O)C(NC(=O)c3ccco3)(C(F)(F)F)C3=C2CC(C)(C)CC3=O)cc(OC)c1 (stereo unspecified)	CYP2C9 inhib 60
Cn1c(SCc2ccc(F)cc2)nnc1-c1cccs1	none
O=C(NCc1ccccc1)c1cccnc1N1CCOCC1	none (no result: CYP2C9 act, CYP2C9 inhib, CYP2C19 act, CYP2C19 inhib)
CCCc1nc(SCC(=O)c2ccc(OC)cc2)c2c(=O)n(C)c(=O)n(C)c2n1	none (no result: PostGolgi yeast, PostGolgi ctrl)
CCn1c(CNC(=O)c2cccc(C)c2)nnc1SCC(=O)NC1CCCCC1C (stereo unspecified)	none
COC(=O)COc1ccc(S(=O)(=O)NCC2CCCO2)cc1Cl (stereo unspecified)	none
Clc1ccccc1-c1nnc2sc(C3COc4ccccc4O3)nn12 (stereo unspecified)	CYP2C9 inhib 87, CYP2C19 inhib 86
O=C1CCCN1Cc1ncnn1-c1ccccc1	none (no result: CYP2C9 act, CYP2C9 inhib, CYP2C19 act, CYP2C19 inhib)
CC(C)(C)NC(=O)C1CCN(C(=O)c2ccc(Br)cc2)CC1	none
CCCC(=O)N(C)c1nnc(-c2ccc(OC)cc2)s1	none
COc1ccc(-n2nc3c(c2NC(=O)c2cc(Br)ccc2Cl)CS(=O)C3)cc1 (stereo unspecified)	none
CCC(Cc1ccccc1)NC(=O)CCn1cccc1 (stereo unspecified)	CYP2C9 inhib 66.3, CYP2C19 inhib 65.7
O=C1C2C3C=CC(C3)C2C(=O)N1/N=C/c1cn(Cc2ccccc2)c2ccccc12 (stereo unspecified)	PostGolgi ctrl 32 (no result: CYP2C9 act, CYP2C9 inhib, CYP2C19 act, CYP2C19 inhib)
C=C(C)COc1ccc(-c2[nH]ncc2Oc2ccccc2OCC)c(O)c1	PostGolgi yeast 49.0, CYP2C9 inhib 100.0, CYP2C19 inhib 96.3
O=S(=O)(c1ccc(Oc2ncnc3scc(-c4ccccc4)c23)cc1)N1CCOCC1	CYP2C9 inhib 73.1, CYP2C19 inhib 71.8
O=C(O)c1cccnc1SCCc1ccccc1	none
O=S(=O)(NCCOC12CC3CC(CC(C3)C1)C2)c1cccc2nsnc12	CYP2C19 inhib 97
Cc1ccc(NS(=O)(=O)c2ccc(NC(=O)c3ccc(Br)o3)cc2)c(C)c1	CYP2C9 inhib 66.8
COC(=O)c1cc2c(s1)CS(=O)C2 (stereo unspecified)	none (no result: CYP2C9 act, CYP2C9 inhib, CYP2C19 act, CYP2C19 inhib)
CC1CC(C)CN(S(=O)(=O)c2ccc(C(=O)NCc3ccc4c(c3)OCO4)cc2)C1 (stereo unspecified)	none
O=c1[nH]c(CSc2nnc(NCCCN3CCOCC3)s2)nc2cc(Cl)ccc12	none
CC1OC2(OC1C)C(=O)Nc1ccccc12 (stereo unspecified)	none
Cc1cccc(N2CCN(C(=O)c3ccc4nc(-c5ccco5)c(-c5ccco5)nc4c3)CC2C)c1 (stereo unspecified)	CYP2C9 inhib 52.4
O=C(Cn1cnc2ccc(Cl)cc2c1=O)c1cccs1	CYP2C19 inhib 54
COCCn1c(=O)c2cc3c(=O)n(CCOC)c(=O)c3cc2c1=O	none
Cc1onc(-c2ccccc2Cl)c1C(=O)N1CCN(c2nc3ccccc3s2)CC1	CYP2C9 inhib 92, CYP2C19 inhib 96
CC(Nc1nc(N2CCN(S(C)(=O)=O)CC2)nc2ccccc12)c1ccccc1 (stereo unspecified)	none (no result: CYP2C9 act, CYP2C9 inhib, CYP2C19 act, CYP2C19 inhib)
